Records with an inconclusive call do not appear. Activity calls are given as the source filed them. Calls follow the shape of the dose curve; as a rule, active = well fitted activation curve with a large enough effect in the repeat runs; inconclusive = weak or mixed curves; inactive = flat fitted curve, though single readings scatter.
Assay: A CellTox Green Cytotoxicity Assay to monitor cytotoxicity in HEK293 cells - 32 hour (AID 1224881); also: nearly all actives have a fitted effect of over 40% in size
Settings: CellTox Green fluorescence; series mostly up to 76.8 µM; cytotoxicity increase: at the top concentration
Summary of the method: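 Read-out: fluorescence of a cell-impermeant cyanine dye staining DNA of dead cells, proportional to cytotoxicity. HEK293, 600 cells/well with reagent, compound (23 nL DMSO) added after 5 h; reads at 0, 8, 16, 24, 32, 40 h.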
In the case of `CN1Cc2cc(C(=O)N3CCC(C4CCNCC4)CC3)ccc2NC(CC(=O)O)C1=O` (stereo not given), the “cytotoxicity increase” value is reported as 0.922% [at 35.3 µM] (inactive). In the case of `CC(=O)NO`, the “cytotoxicity increase” value is reported as 3.31% [at 35.3 µM] (inactive). For `CC(=O)[O][Al][O]C(C)=O`, the “cytotoxicity increase” value was -0.0707% (inactive). For `Cc1nn(C)c(Oc2ccccc2)c1/C=N/OCc1ccc(C(=O)OC(C)(C)C)cc1`, the “cytotoxicity increase” value was 0.146% (inactive). In the case of `O=C1OC(CN2CCOCC2)CN1/N=C/c1ccc([N+](=O)[O-])o1` (stereo not given), the “cytotoxicity increase” value is reported as 21.5% [at 35.3 µM] (inactive). With `COCCCN1CCC(NC(=O)c2cc(Cl)c(N)c3c2OCC3)CC1` the “cytotoxicity increase” value was -18.2% [at 35.3 µM] (inactive). With `C1CCCNCCC1` the “cytotoxicity increase” value was 8.53% (inactive). With `CCC(Cl)CCC(Cl)C(Cl)CC(Cl)C(Cl)C(Cl)CCl` (stereo not given) the “cytotoxicity increase” value was -8.42% (inactive). For `CCCCC(CC)COC(=O)COc1ccc(Cl)cc1Cl` (stereo not given), the “cytotoxicity increase” value was -6.22% (inactive). In the case of `CCC(C)O` (stereo not given), the “cytotoxicity increase” value is reported as -2.63% (inactive). In the case of `C[C@@H](c1ncncc1F)C(O)(Cn1cncn1)c1ccc(F)cc1F` (stereo not given in full), the “cytotoxicity increase” value is reported as -6.36% [at 35.3 µM] (inactive). With `CC(C)(C)OCC1CO1` (stereo not given) the “cytotoxicity increase” value was -1.66% (inactive). For `COS(=O)(=O)C(F)(F)F`, the “cytotoxicity increase” value was 3.19% (inactive). With `C[Si](C)(CCCN)O[Si](C)(C)CCCN` the “cytotoxicity increase” value was -15.4% (inactive). With `O=C1OC(=O)C2C3C=CC(C3)C12` (stereo not given) the “cytotoxicity increase” value was -11.6% (inactive). For `CC(C)(C)Cl`, the “cytotoxicity increase” value was 5.25% (inactive). With `Cc1ccc(C(C)OC(=O)C2(C)CCC(C(=O)O)C2(C)C)cc1` (stereo not given) the “cytotoxicity increase” value was -17.3% [at 35.3 µM] (inactive). With `CC(CSC(=O)c1ccccc1)C(=O)N1C[C@@H](Sc2ccccc2)C[C@H]1C(=O)O` (stereo not given in full) the cytotoxicity increase was 1.09% [at 15.8 µM] (inactive). With `O=C(NCCO[N+](=O)[O-])c1cccnc1` the “cytotoxicity increase” value was -0.599% [at 35.3 µM] (inactive). With `CN(C)CCN(Cc1ccsc1)c1ccccn1` the “cytotoxicity increase” value was -3.94% [at 35.3 µM] (inactive). In the case of `Nc1cc(C(=O)O)c(O)c(S(=O)(=O)O)c1`, the “cytotoxicity increase” value is reported as -8.82% (inactive). In the case of `O=S(c1cc(Cl)cc(Cl)c1O)c1cc(Cl)cc(Cl)c1O`, the “cytotoxicity increase” value is reported as 4.21% [at 35.3 µM] (inactive). In the case of `COC(=O)c1ccc(I)cc1S(=O)(=O)NC(=O)Nc1nc(C)nc(OC)n1`, the “cytotoxicity increase” value is reported as -10.4% (inactive). For `C[C@H]1C[C@H]2[C@@H]3CCC4=CC(=O)C=C[C@]4(C)[C@@]3(Cl)[C@@H](O)C[C@]2(C)[C@@]1(O)C(=O)CO`, the “cytotoxicity increase” value was 22.9% [at 35.3 µM] (inactive). In the case of `CC(C)Nc1ccc(NC(C)C)c2c1C(=O)c1ccccc1C2=O`, the Potency is reported as 25.5 µM (active). For `CC(C)OC(=O)C(C)N(C(=O)c1ccccc1)c1ccc(F)c(Cl)c1` (stereo not given), the “cytotoxicity increase” value was 20% (inactive). For `CC(C)(CO)[N+](=O)[O-]`, the “cytotoxicity increase” value was -12.2% (inactive). With `COc1ccc(C(=O)N2CCN(CC(=O)N3CCOCC3)CC2)cc1` the “cytotoxicity increase” value was -7.05% [at 35.3 µM] (inactive). For `O=C(O)c1ccccc1Cl`, the “cytotoxicity increase” value was -13.8% (inactive). In the case of `CCCCCCCC#N`, the “cytotoxicity increase” value is reported as -1.39% (inactive). In the case of `CCCCc1ncc(/C=C(\Cc2cccs2)C(=O)O)n1Cc1ccc(C(=O)O)cc1`, the “cytotoxicity increase” value is reported as -3.96% [at 35.3 µM] (inactive). For `CC1(c2ccccc2)OC(C(=O)O)=CC1=O` (stereo not given), the “cytotoxicity increase” value was 1.64% [at 35.3 µM] (inactive). For `NC(N)=NCCC[C@H](N)C(=O)O`, the cytotoxicity increase was -21.7% [at 6.97 µM] (inactive). In the case of `CC/C=C\CCOC(=O)CC`, the “cytotoxicity increase” value is reported as 2.99% (inactive). In the case of `CN1CCN(C(c2ccccc2)c2ccccc2)CC1`, the “cytotoxicity increase” value is reported as -5.25% [at 35.3 µM] (inactive).

Reference: PubChem BioAssay (Tox21)
% is scaled to controls: 0 for no effect and ±100 for the full control effect; potency is read from the fitted curve at half-maximal effect.
